Mtb FBA inh: Mtb fructose-bisphosphate aldolase inhibition; P9WQA3; purified M. tuberculosis FBA, fluorescence read-out; inhibition, % at 1 µM; 360,000 tested, 2.3% active; AID 588726; in the data active means inhibition above about 27%;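 further: 0% = vehicle and 100% = reference inhibitor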
Anthrax LF prot: blocks Bacillus anthracis lethal factor protease | inhibition, % at 10 µM | multiplex microsphere protease cleavage assay, LF | P15917 | 360,000 tested, 0.12% active; further: plate controls were buffer without enzyme for full effect and enzyme alone for no effect
Target sequence (P15917 whole entry, looked up): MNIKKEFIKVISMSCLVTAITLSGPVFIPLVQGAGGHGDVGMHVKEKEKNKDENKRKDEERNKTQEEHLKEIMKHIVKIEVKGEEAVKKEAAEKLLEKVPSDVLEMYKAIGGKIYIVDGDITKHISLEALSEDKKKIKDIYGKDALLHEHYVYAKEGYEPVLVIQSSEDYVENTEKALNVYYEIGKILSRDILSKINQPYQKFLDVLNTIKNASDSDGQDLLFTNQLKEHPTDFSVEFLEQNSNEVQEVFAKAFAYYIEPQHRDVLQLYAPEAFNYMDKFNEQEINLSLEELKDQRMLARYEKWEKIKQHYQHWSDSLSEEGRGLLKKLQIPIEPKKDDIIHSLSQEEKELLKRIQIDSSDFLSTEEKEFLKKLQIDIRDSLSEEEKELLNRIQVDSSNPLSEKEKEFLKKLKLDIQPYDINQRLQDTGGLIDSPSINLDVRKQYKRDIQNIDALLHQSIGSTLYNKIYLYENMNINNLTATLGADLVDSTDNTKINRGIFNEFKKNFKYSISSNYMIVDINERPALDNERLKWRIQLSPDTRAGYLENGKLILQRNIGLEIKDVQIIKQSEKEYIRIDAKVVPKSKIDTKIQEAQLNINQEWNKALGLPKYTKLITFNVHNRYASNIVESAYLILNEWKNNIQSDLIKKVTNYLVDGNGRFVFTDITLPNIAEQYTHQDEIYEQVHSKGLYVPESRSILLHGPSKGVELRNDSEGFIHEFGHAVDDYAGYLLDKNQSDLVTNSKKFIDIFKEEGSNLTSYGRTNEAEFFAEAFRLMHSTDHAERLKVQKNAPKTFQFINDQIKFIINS
GDH-TPI counter: counter-screen for M. tuberculosis FBA inhibitors: GDH-TPI coupled enzymes; GDH-TPI coupled enzyme counterscreen, NADH absorbance; inhibition, % at 4.8 µM; 360,000 tested, 1.2% active; in the data active means inhibition above about 30%;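 further: 0% = DMSO wells and 100% = wells lacking the enzyme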
Autofluor counter: flagged as autofluorescent in microsphere protease counterscreen; compound autofluorescence counterscreen, microsphere flow cytometry; stronger effect = higher value; fluorescence intensity (test concentration not listed); 360,000 tested, 3.1% active; AID 624483; in the data active means fluorescence intensity above about 16000; inconclusive means no clear call, values can overlap the other calls
BoNT F protease: inhibitors of Botulinum neurotoxin F light chain protease | Multiplex microsphere protease cleavage assay, flow cytometry | inhibition, % at 10 µM | 360,000 tested, 0.22% active; in the data active means inhibition above about 35%, passing the limit was not always enough; inconclusive means no clear call, values can overlap the other calls; further: plate controls were buffer without enzyme for full effect and enzyme alone for no effect
BoNT-A LC inh2: BoNT A light chain protease inhibition | inhibition, % at 10 µM | 360,000 tested, 0.17% active | multiplex microsphere protease substrate cleavage, flow cytometry; further: plate controls were buffer without enzyme for full effect and enzyme alone for no effect
BoNT-A LC CP1: BoNT/A light chain protease inhibition; multiplex microsphere protease assay, flow cytometry; 720 tested, 3% active; inhibition, % at 10 µM; shares compounds with BoNT F protease; in the data active means inhibition above about 32%
BoNT-F LC CP1: BoNT/F light chain protease inhibition. 720 tested, under 10 active. inhibition, % at 10 µM. multiplex microsphere protease cleavage assay, flow cytometry. shares compounds with BoNT F protease; call rule not given here
Anthrax LF CP1: Bacillus anthracis lethal factor protease inhibition; shares compounds with BoNT F protease; multiplex microsphere protease cleavage assay, LF; inhibition, % at 10 µM; 720 tested, under 10 active; AID 602142; call rule not given here
The depositor's hits bear a star; u = inconclusive; x = not tested or not shown. The list is not random: actives were taken first. Their share in the collection is about 6.7%. Unless noted, no stated cut-off is given here; in the data, active means inhibition above about 30%; inconclusive means no clear call, values can overlap the other calls; inactive means below that.

SMILES	Mtb FBA inh	Anthrax LF prot	GDH-TPI counter	Autofluor counter	BoNT F protease	BoNT-A LC inh2	BoNT-A LC CP1	BoNT-F LC CP1	Anthrax LF CP1
O=C(O)Cn1nc(-c2ccc(F)cc2)oc1=O	4	4	4	3262	16	0	x	x	x
Cc1cc2cc(CNC(=O)Nc3ccccc3)ccc2n1C	-2	-78	7	2200	-153	56*	10	-48	-8
COc1ccc(C)cc1NC(=O)NC1CCCCCCC1	2	1	-11	5115	4	0	x	x	x
Cc1ccc(C)c2[nH]c(=O)c(C(c3nnnn3C3CCCC3)N3CCOCC3)cc12 (stereo unspecified)	6	-1	17	25756*	-4	-3	0	-1	-1
O=C(C1CCC1)N1CCc2cc(S(=O)(=O)NCC3COc4ccccc4O3)ccc21 (stereo unspecified)	0	-4	-3	2976	-10	0	x	x	x
CCc1ccc(NC(=O)c2nc(S(=O)(=O)Cc3ccccc3)ncc2Cl)cc1	-7	-1	2	5463	3	1	x	x	x
O=C(Nc1ccc(S(=O)(=O)Nc2ccccn2)cc1)c1cccc(Cl)c1	-7	-4	-6	3864	36*	-2	0	-3	-2
O=C(N/N=C/C=C/c1ccco1)c1ccccc1Cl	0	4	27	3227	0	0	x	x	x
CC(C)n1c(NCc2ccccc2O)nc2ccccc21	-2	1	4	3793	49*	-1	0	-3	-1
COc1cccc(N2CC(O)Cn3c2nc2c3c(=O)[nH]c(=O)n2C)c1 (stereo unspecified)	4	4	1	3007	41*	7	1	-2	0
Cc1cc(C)nc(NS(=O)(=O)c2ccc(NC(=O)c3ccc4c(c3)OCCO4)cc2)n1	4	3	-1	4686	36*	4	0	-6	-4
O=C(Nc1ccccc1O)c1cccc(S(=O)(=O)Nc2ccccc2O)c1	1	4	-5	6544	-9	0	-2	-21	-2
Cc1ccc(NC(=O)/C(C#N)=C/c2cccs2)c(C)c1	-1	2	9	2506	-4	0	x	x	x
N=c1sc2ccccc2n1-c1ccccc1	-1	27	-2	10239	20	32*	2	0	2
O=C(NCc1cccc(Cl)c1)N1CCN(S(=O)(=O)c2ccccc2F)CC1	-6	-7	0	3551	69*	6	0	-7	4
COc1ccc(CCNC(=O)C2CCN(S(=O)(=O)N3CCOCC3)CC2)cc1OC	1	0	-3	11415	36*	4	-2	3	-1
CCOc1cc(CNCC(O)c2ccccc2)cc(Cl)c1OC (stereo unspecified)	1	-1	2	2453	41*	4	1	-11	-2
C#CCSc1nc(C)cc(C(=O)OCC)c1C#N	3	-2	0	5741	6	0	x	x	x
C=CCn1c(N2CCCC2)nc2c1c(=O)n(C)c(=O)n2C	-3	44*	-14	3562	16	0	1	-2	4
COC(=O)C1=C(C)NC2=C(C(=O)CCC2)C1c1cn(Cc2ccc(Cl)cc2Cl)nc1-c1ccccc1 (stereo unspecified)	20	-2	6	4441	17	1	x	x	x
CN(C(=S)Oc1ccc(C(=O)Nc2ccccc2)cc1)c1ccccc1	-1	-3	10	9385	7	0	x	x	x
CCc1ccc(-c2cc(C(F)(F)F)n3nc(C(=O)Nc4c(C)nn(Cc5ccccc5Cl)c4C)cc3n2)s1	2	29	4	21126*	17	u	5	3	4
O=C1OCC/C1=C\c1ccc(O)cc1	-3	3	13	3743	-17	-2	x	x	x
Nc1ccccc1C(=O)N(Cc1ccccc1)Cc1ccccc1	5	-10	-3	10817	-15	-2	x	x	x
COc1ccc(-c2ccnc(SCC(=O)c3ccc(Cl)cc3)n2)cc1	-3	38*	-5	6905	70*	8	0	-4	-2
Cc1ccc2nc(SCC(=O)O)nc(C)c2c1	7	7	7	4380	40*	3	-1	-6	-4

Screening results: PubChem, several laboratories
